An excerpt weighted towards active compounds, which were near 4.7% of everything screened.
TRHR ag: TRH receptor (human) agonism; P34981; TRHR cells, calcium flux fluo-8, FDSS agonist mode; activation, % at 2 µM; hit rate 0.18% among 360,000; AID 493084
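Agonist-mode FDSS calcium read (Ex 480/Em 530, 1 s cycles) in 1536-well TRHR cells with fluo-8 dye, after 10-cycle baseline and 23 nL compound addition; TRH at EC20 (10 nM final) added afterwards for the enhancer phase.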
TRHR enhancer: allosterically enhances the human TRH receptor; P34981; TRHR cells, fluo-8 calcium fluorescence, EC20 TRH enhancement; enhancement, % at 2 µM; hit rate 0.66% among 360,000; in the data active means enhancement above about 30%
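Enhancer read-out: after compound pinning and an initial kinetic agonist-mode read, an EC20 of TRH (10 nM final) was injected and fluo-8 calcium signal (Ex 480/Em 530) followed at 1 s/cycle for 100 cycles in TRHR-expressing cells.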
D1 antagonist: human D1 dopamine receptor antagonism | P21728 | HEK293 TREx D1 cells, calcium flux, dopamine EC80; active compounds read low | activity change, negative = inhibition, % at 10 µM | hit rate 3.2% among 360,000 | AID 504652; in the data active means activity change below about -30%
Target sequence (P21728 whole entry, looked up): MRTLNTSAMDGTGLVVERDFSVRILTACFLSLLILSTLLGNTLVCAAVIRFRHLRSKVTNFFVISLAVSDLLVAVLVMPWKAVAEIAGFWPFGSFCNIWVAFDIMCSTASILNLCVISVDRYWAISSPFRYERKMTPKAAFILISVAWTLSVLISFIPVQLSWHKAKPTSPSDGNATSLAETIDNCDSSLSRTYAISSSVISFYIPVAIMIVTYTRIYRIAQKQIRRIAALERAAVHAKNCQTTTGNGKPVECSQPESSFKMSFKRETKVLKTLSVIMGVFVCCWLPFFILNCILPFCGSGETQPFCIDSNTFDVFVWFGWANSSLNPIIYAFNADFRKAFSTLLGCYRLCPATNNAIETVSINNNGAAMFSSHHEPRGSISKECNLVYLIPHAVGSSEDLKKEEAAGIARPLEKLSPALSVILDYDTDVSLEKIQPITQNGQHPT
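Antagonism measured as reduced calcium response to an EC80 dopamine addition following 180 s compound pre-read; cells were inducible HEK293 Trex D1 plated overnight at 30 C, read kinetically at 1 cycle/sec.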
D1 PAM: enhances dopamine response at the human D1 receptor | hit rate 0.036% among 360,000 | AID 504651 | HEK293 TREx D1 cells, calcium flux, dopamine EC20 potentiation | potentiation, % at 10 µM | P21728; in the data active means potentiation above about 30%
D1 agonist: agonists of human D1 dopamine receptor; P21728; HEK293 T-REx D1 cells, calcium flux, agonist mode; activation, % at 2 µM; hit rate 1% among 360,000; AID 504660
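Agonism was scored from calcium flux recorded over 180 s (1 read/s) after pintool compound addition, following a 10-cycle baseline. Cells were inducible force-coupled HEK293 TREx D1, plated overnight at 30 C and loaded with no-wash calcium dye.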
Numbers stand for hits; n = inactive; x = no result shown; ! = not confirmed by another sample. Unless noted, no stated cut-off is given here; in the data, active means activation above about 30%; inactive means the rest.

SMILES	TRHR ag	TRHR enhancer	D1 antagonist	D1 PAM	D1 agonist
Cc1ccc(N/C=C/c2onc(C)c2[N+](=O)[O-])cc1	n	n	n	n	33
COc1cc([N+](=O)[O-])ccc1NC(=O)Cc1ccc(C)cc1	n	n	x	n	n
CC(C)(CO)NCC(=O)Nc1cc(C(F)(F)F)cc(NC(=O)CNC(C)(C)CO)c1Cl	n	n	n	n	n
NC(=O)c1ccc(C(=O)N/N=C/c2cccc(Oc3ccccc3)c2)cc1	n	36	n	n	n
CCOC(=O)N1CCN(C(=O)CN(Cc2ccccc2)S(C)(=O)=O)CC1	n	n	n	n	n
CC(C(=O)Nc1ccc(OC(F)(F)F)cc1)N1Cc2ccccc2C1=O (configuration not stated)	n	n	n	n	n
CN1C(=O)/C(=C/c2cccc(Cl)c2)Sc2ccc(C(=O)N3CCCC3)cc21	n	n	-35.9	n	n
COC(=O)c1ccc[n+](CC(=O)c2ccc(Br)cc2)c1	n	n	-35	n	n
O=C(Nc1cc(S(=O)(=O)N2CCOCC2)ccc1O)c1ccc(NS(=O)(=O)c2ccc(Cl)s2)cc1	n	n	-68	n	n
COc1cc(F)cc(-c2ccc3c(c2)c(-c2cccs2)c(-c2cc(OC)cc(OC)c2)n3C)c1	n	n	x	n	42.3
Cc1ccc(CCNC(=O)c2ccc3c(c2)N(Cc2cccc(Cl)c2)C(=O)c2ccccc2S3(=O)=O)cc1	n	n	n	n	n
Cc1ccc(-c2noc(-c3ccccc3NC(=O)C3CC(=O)N(c4cccc(C)c4)C3)n2)cc1 (configuration not stated)	n	n	n	n	n
NC1=NC(=O)/C(=C/c2cn(Cc3ccccc3)c3ccccc23)S1	n	n	n	n	n
CC(C)(C)C1CCc2nc(NC(=O)Cc3ccccc3)sc2C1 (configuration not stated)	n	n	n	n	n
NC(=Nc1ccccc1)Nc1ccccc1	95.6	n	n	n	89.9
CCN(CC)CCN(C(=O)c1ccc(Br)s1)c1nc2cc3c(cc2s1)OCO3	n	n	n	n	n
COc1ccc(NS(=O)(=O)c2cc(Br)cc3c2N(C(=O)C2CC2)CC3)cc1OC	n	49	n	n	n
CCN(c1ccccc1)S(=O)(=O)c1ccc(C(=O)Nc2nnc(-c3ccco3)o2)cc1	n	n	n	n	n
O=C(Nc1ccc(CN2CCOCC2)cc1)c1ccco1	n	n	-35	n	n
CNc1snc(C)c1C(=O)OC(C)C(=O)Nc1ccccc1 (configuration not stated)	n	n	-32	n	n
C=CCn1c(SCC(=O)NC(=O)NC2CCCC2)nnc1C1CCCCC1	n	n	n	n	n
O=C1CC(c2ccsc2)c2ccc3ccccc3c2N1 (configuration not stated)	n	37	n	n	n
Cc1ccc(-n2c(-c3cccc(C)c3)nc3c(cnn3-c3ccccc3)c2=O)cc1	n	n	n	n	n
CCN(CC)c1cc(C)c2cc(NC(=O)c3ccc(Br)o3)ccc2n1	n	n	-55	n	n
Fc1c(F)c(C(F)(F)F)c(F)c(F)c1N/N=C\c1cccs1	n	n	-34	n	n
SMILES	TRHR ag	TRHR enhancer	D1 antagonist	D1 PAM	D1 agonist
O=C(N/N=C/c1ccc(Br)s1)c1ccco1	n	n	n	n	n
COc1ccc(-c2nn(-c3ccccc3)cc2/C=C/C(=O)N2CCN(c3ccccn3)CC2)cc1	n	n	n	n	n
CCN(C(=O)COC(=O)c1ccccc1SCC(=O)NC1CCCCCCC1)C1CCS(=O)(=O)C1 (configuration not stated)	n	n	n	n	n
O=C(N/N=C/c1ccc(O)cc1)c1ccc(NC(=O)c2ccccc2Br)cc1	n	n	-47	n	n
CC(NCC(O)COCCC12CC3CC(CC(C3)C1)C2)c1ccccc1 (configuration not stated)	n	n	n	n	169
COc1ccc(OC)c(S(=O)(=O)NCc2ccc3c(c2)CCN3C(=O)c2cccc(C)c2)c1	n	n	n	n	n
Cc1ccc2nc(N3CCN(C(=O)c4ccc(F)cc4)CC3)c(C#N)cc2c1	n	n	-46.4	n	n
Cc1cccc(C)c1OCc1cc(C(=O)NCc2cn(C)nc2C)no1	n	n	n	n	n
O=[N+]([O-])c1cccc(S(=O)(=O)N2CCCCC2)c1	n	n	n	n	n
CCOC(=O)N1CCC(N2Cc3cccc(C(=O)Nc4ccc(CC)cc4)c3C2=O)CC1	n	n	n	n	n
CC(C1CC2CCC1C2)n1c(COc2ccccc2F)nnc1SCC(N)=O (configuration not stated)	n	n	n	n	89
O=C(O)c1cc(-n2c(/C=C\c3ccc(F)cc3)nc3ccccc3c2=O)ccc1Cl	n	n	-32	n	n
Cc1ccc(C(=O)CSc2nc3ccccc3c(=O)[nH]2)cc1	n	n	-30	n	n
Cc1nc2ccc(S(=O)(=O)N(C)CC(=O)Nc3cccc(C(F)(F)F)c3)cc2s1	n	n	-33	n	n
O=C(COC(=O)CSc1ccc(F)cc1)NCC1CCCCC1	n	n	-37	n	n
CCc1nnc(SCC(=O)N2CCCC(N3CCN(c4ccccc4C)CC3)C2)o1 (configuration not stated)	n	n	n	n	n
COc1ccc(NS(=O)(=O)c2ccc3c(c2)CCCN3C(=O)C2CCC2)cc1OC	n	n	-42	n	n
CCOc1ccc(-c2cn3c(n2)sc2cc(C(=O)NCCc4ccc(OC)c(OC)c4)ccc23)cc1	n	n	n	n	n
CC1C/C(=N/O)C(C)CN1 (configuration not stated)	n	34	n	n	n
Cc1nc(-c2ccc(C)c(S(=O)(=O)N3CCC(C(=O)NCc4ccc(Cl)cc4)CC3)c2)no1	n	30.3	n	n	n
COc1ccc(NC(=O)CSc2nc(-c3ccc(OC)cc3)cc(=O)[nH]2)cc1	n	n	n	n	57.0
COc1ccc(-c2nc3c(C#N)c[nH]n3c2NC2CCCCC2)c(OC)c1	n	n	n	n	n
O=C(Cn1c(SCC(=O)Nc2ccc(F)cc2)nc2ccccc21)NCc1ccccc1Cl	n	n	n	n	32.7
COc1ccccc1CN(Cc1ccco1)S(=O)(=O)c1ccc(-n2cnnn2)c(OC)c1	n	n	-33	n	n
CC(C)(C)N=C1NN=C(c2ccc(Cl)cc2)CS1	n	n	-40	n	n
COc1cc2c(c(O)c1OC)-c1c(cc(OC)c(OC)c1OC)C[C@@H](C)[C@@H](C)C2	n	n	-40	n	n

Screening results: PubChem BioAssay, National Center for Advancing Translational Sciences (NCATS)
